Test results from PubChem BioAssay (NCATS).
Records with an inconclusive call do not appear. Activity calls are given as the source filed them. Calls come from the whole dose curve; as a rule, active = well fitted cell-killing curve with a large enough effect; inconclusive = small, poorly fitted or top-dose-only effect, or effect the other way; inactive = no such curve, though single readings can be large or run the other way.

test: MultiTox-Fluor Cytotoxicity Assay - LYMP1-002 - Dead Cells (AID 960); settings: LYMP1-002 lymphoblastoid cells, dead-cell protease fluorescence; series mostly up to 46.1 µM; note: nearly all actives have a fitted effect of over 60% in size
Description: NIH Chemical Genomics Center [NCGC]
NIH Molecular Libraries Screening Centers Network [MLSCN]
National Institutes of Environmental Health Sciences [NIEHS]
National Toxicology Program [NTP]
We have developed a 1536-well cell-based assay for quantitative high throughput screening (qHTS) against a number of cell lines to determine in vitro cytotoxicity of small molecules. This particular assay uses a human lymphoblastoid cell line (LYMP1-002) purchased from Coriell Institute.
NCGC Assay Protocol Summary:
The MultiTox-Fluor Cytotoxicity Assay (Promega) is a homogeneous method to simultaneously measure the relative number of live and dead cells in culture by detecting changes in cell membrane integrity. There are two fluorogenic peptide substrates in the assay reagent. Viable cells are determined when the cell-permeant substrate (GF-AFC) enters the cell and is cleaved by protease from live cells resulting in liberated fluorophore. This live-cell protease activity restricted to viable cells is proportional to cell number. The dead cells are determined by using fluorogenic cell-impermeant peptide substrate (bis-AAF-R110) which cleaved by dead cell proteases leaking from damaged cell membrane.
Using the MultiTox-Fluor Cytotoxicity Assay, the relative number of dead cells was measured in the lymphoblastoid cell line with complete culture medium following compound treatment for 16 hours. The assay was performed in opaque black Kalypsys 1536-well plates. In the screen, tetraoctylammonium bromide was used as positive control. Library compounds were measured for their ability to cause acute toxicity in the cell line, as reflected by an increase in dead cell protease activity, in a concentration-dependent manner. Data were normalized to the controls for basal activity (DMSO only) and 100% stimulation (15 uM tetraoctylammonium bromide). AC50 values were determined from concentration-response data modeled with the standard Hill equation.
qHTS protocol for MultiTox-Fluor Cytotoxicity assay
[Step] [Parameter] [Value] [Description]
1. Reagent; 5 uL; 2500 lymphoblastoid cells/well
2. Time; 5 hr; 37 C incubation
4. Controls; 23 nL; Tetraoctylammonium bromide 6.4pM to 92 uM
5. Time; 16 hr; 37 C incubation
6. Reagent; 5 uL; MuliTox-Fluor Assay reagent
7. Time; 60 min; Room Temperature
8. Detection; dead-cell fluorescence (Ex/Em=485/520); EnVision plate reader
Keywords: cytotoxicity, lymphoblastoid cell line, fluorescence, NTPHTS, NTPHTS_NCGC, NIEHS, EPA, DSSTox, MLSMR, MLSCN, NIH Roadmap, qHTS, NCGC

| SMILES | outcome |
| --- | --- |
| Nc1ccc([N+](=O)[O-])cc1 | inactive |
| CCOP(=O)(NC(C)C)Oc1ccc(SC)c(C)c1 (stereo unspecified) | inactive |
| Cc1cc(O)ccc1Cl | inactive |
| O=[N+]([O-])c1c2ccccc2cc2ccccc12 | inactive |
| CCCCCCCCc1ccc(O)cc1 | inactive |
| CN(C)NC(=O)CCC(=O)O | inactive |
| C=CC(=O)NCNC(=O)C=C | inactive |
| c1cc2ccc3cccc4ccc(c1)c2c34 | inactive |
| O=C(O)C(Cl)Cl | inactive |
| CN(C)[C@@H]1C(=O)C(C(N)=O)=C(O)[C@@]2(O)C(=O)C3=C(O)c4c(O)cccc4[C@@](C)(O)[C@H]3[C@H](O)[C@@H]12 | inactive |
| Nc1ccc(Cl)cc1 | inactive |
| O=C(O)COc1ccccc1 | inactive |
| CC(=O)[O][Hg][c]1ccccc1 | inactive |
| Nc1ccc(Sc2ccc(N)cc2)cc1 | inactive |
| Nc1ccc(Cl)cc1N | inactive |
| C1CCC(NC2CCCCC2)CC1 | inactive |
| COC(C)(C)CCCC(C)C/C=C/C(C)=C/C(=O)OC(C)C (stereo unspecified) | inactive |
| O=S(=O)(c1ccc(Cl)cc1)c1ccc(Cl)cc1 | inactive |
| O=[N+]([O-])c1cc([N+](=O)[O-])c2ccccc2c1 | inactive |
| OCCCBr | inactive |
| O=[N+]([O-])c1c(Cl)c(Cl)cc(Cl)c1Cl | inactive |
